# Experimental data reported in PMC5540273 (PLoS ONE, 2017).
# System: CDK4-cyclinD3
# 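Note: kd values determined as follow-up on hits from a single-replicate KINOMEscan panel screen.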
row,SMILES,Kd [µM]
1,CC(=O)c1c(C)c2cnc(Nc3ccn(C)n3)nc2n(C2CCCC2)c1=O,0.0099
2,CC(=O)c1c(C)c2cnc(Nc3ccc(N4CCNCC4)cn3)nc2n(C2CCCC2)c1=O,0.00062
3,CCc1ccc(-c2ccc3c(c2)-c2n[nH]cc2S(=O)(=O)N3C)cc1,> 10

# System: CDK4
row,SMILES,Kd [µM]
1,O=C(Nc1n[nH]c2cc(-c3ccsc3)ccc12)C1CC1 [SB-732932],> 10
2,COc1nccc(-c2c(-c3ccc(F)cc3)ncn2CCCN2CCOCC2)n1 [SB-282852],> 10
3,CNc1nc(-c2ccc3c(N)n[nH]c3c2)cc(N2C[C@@H](C(=O)NC3CCCCC3)OC[C@H]2C)n1 [GSK2375584],> 10
4,O=C1NC(=O)C(c2ccc(Cl)cc2)=C1Nc1cccc(Cl)c1 [SB-317651],> 10

# System: CDKL1
row,SMILES,Kd [µM]
1,CNC(=O)c1ccc(C)c(-n2c(C)cc(OCc3ccc(F)cc3F)c(Br)c2=O)c1,> 10
2,Cc1c(Cn2c(C)c(C)n3c(=O)cc(N4CCOCC4)nc23)cccc1C(F)(F)F [GSK2328680],> 10
3,Cn1cncc1C(=O)NC1CCN(c2ccnc(Nc3ccc(F)cc3)n2)C1 (stereo not drawn) [GSK1379717],> 10
4,Cc1ccc(NC(=O)Nc2ccc(Cl)c(C(F)(F)F)c2)cc1-c1ccc(C(=O)Nc2ccncc2)cc1 [GSK1398470],> 10
5,Cn1cnc2c(N)ncnc21 [SKF-97623],> 10
6,Cn1cncc1-c1cc2c(Nc3ccc(OCc4ccccc4)cc3)ncnc2cn1 [GW281179],> 10
7,COc1ccc(Nc2nccc(N3CCC(NC(=O)C(C)c4ccc(Cl)cc4)C3)n2)cc1 (stereo not drawn) [GSK1379735],> 10
8,NS(=O)(=O)c1cccc(N/C=C2\C(=O)Nc3ccc(S(=O)(=O)Cc4c(Cl)cccc4Cl)cc32)c1 [GSK398099],> 10

# System: CDKL2
row,SMILES,Kd [µM]
1,O=C(Nc1n[nH]c2cc(-c3ccsc3)ccc12)C1CC1 [SB-732932],0.1
2,O=C(Nc1n[nH]c2nc(-c3cccs3)c(Br)cc12)C1CCCC1 [SB-743341],0.33
3,COC(=O)c1cccc(NC(=O)NC2CCN(c3ccnc(Nc4ccc(F)cc4)n3)C2)c1 (stereo not drawn) [GSK1379725],0.68
